The text below walks through data of PubChem BioAssay (NCATS).

Experiment [1] can be described thus: Viability qHTS for spleen associated tyrosine kinase inhibitor (SYKi) drug resistant MV4-11 cells (AID 1963824). Note: nearly all actives have a fitted effect of over 35% in size. Conditions: SYKi-resistant MV4-11 viability, CellTiter-Glo, 72 h; series mostly up to 45 µM. In short, it runs like this:
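SYK-inhibitor-resistant MV4-11 AML cells were seeded at 500 per well onto compound and cultured 72 hours (37 °C, 5% CO2). CellTiter-Glo was then added, and after 10 min at room temperature, luminescence gave viability.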
(In general: qHTS replaces the single test concentration by a dilution series.)

Experiment [2] can be described thus: Quantitative highthroughput screen to assess conditional lethalithy of P12 Ichikawa cells grown in Human Plasma-Like Medium with dialyzed fetal bovine serum (HPLM+ds) (AID 1963879). Note: nearly all actives have a fitted effect of over 35% in size. Conditions: ATP luminescence, 48 h; Potency: viability; series mostly up to 45.8 µM. The gist of the method:
(§1)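 Each medium arm—HPLM with 10% dialyzed FBS, or RPMI1640 with 5 mM glucose and 10% untreated or dialyzed FBS—was screened against an 11-point, 3-fold compound titration for 48 h at 37 °C, with CellTiter-Glo luminescence as endpoint.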

Experiment [3] is described as follows: Quantitative highthroughput screen to assess conditional lethalithy of P12 Ichikawa cells grown in RPMI1640 with dialyzed fetal bovine serum (RPMI+ds) (AID 1963880).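 For Viability: 100% = DMSO wells and 0% = empty wells on each plate.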 Note: nearly all actives have a fitted effect of over 35% in size. Conditions: ATP luminescence, 48 h; Potency: P12-Ichikawa viability; series mostly up to 45.8 µM. The gist of the method: as §1
Experiment [4] can be described thus: Quantitative highthroughput screen to assess conditional lethalithy of P12 Ichikawa cells grown in RPMI1640 with untreated serum (RPMI+s) (AID 1963881).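 For Viability: 100% = DMSO wells and 0% = empty wells without cells.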 Note: nearly all actives have a fitted effect of over 35% in size. Conditions: ATP luminescence, 48 h; Potency: viability; series mostly up to 45.8 µM. In short, it runs like this: as §1
A short description of experiment [5]: Quantitative highthroughput screen to assess conditional lethalithy of SEM cells grown in Human Plasma-Like Medium with dialyzed fetal bovine serum (HPLM+ds) (AID 1963882). Note: nearly all actives have a fitted effect of over 35% in size. Conditions: SEM B-ALL cells in HPLM+ds, CellTiter-Glo viability, 48 h; series mostly up to 45.8 µM. In short, it runs like this:
as §1

Experiment [6] is described as follows: Quantitative highthroughput screen to assess conditional lethalithy of SEM cells grown in RPMI1640 with unreated serum (RPMI+s) (AID 1963883).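 For Viability: 100% = DMSO wells and 0% = empty wells without cells.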 Note: nearly all actives have a fitted effect of over 35% in size. Conditions: SEM B-ALL cells, CellTiter-Glo viability, 48 h; series mostly up to 45.8 µM. In short, it runs like this: as §1
For orientation: Cellular ATP, detected with luciferase, serves as a proxy for viable cell number.

Experiment [7] can be described thus: Cellular viability qHTS for adrenocortical cancer (ACC) cell line SW-13 (AID 1963989).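 For activity (max response): cells grown in serum-free medium with ITS supplement; % is set by controls: 0 for no effect and ±100 for the full control effect.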 Note: nearly all actives have a fitted effect of over 65% in size. Conditions: SW-13 ACC cells viability, CellTiter-Glo, 48 h; activity (max response): hits give low values. In short, it runs like this:
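Compound titrations (up to 46 uM final, in DMSO) were applied to SW-13 cells for 48 h at 37C/5% CO2. Reading used CellTiter-Glo after 20 min at room temperature; fitted curves yielded IC50 and efficacy.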

A short description of experiment [8]: Quantitative highthroughput screen to assess conditional lethalithy of NOMO1 cells grown in Human Plasma-Like Medium with dialyzed fetal bovine serum (HPLM+ds) (AID 1963878). Note: nearly all actives have a fitted effect of over 35% in size. Conditions: NOMO1 AML cells in HPLM+ds, CellTiter-Glo viability, 48 h; series mostly up to 45.8 µM. In short, it runs like this: as §1
Experiment [9] in a line: Quantitative highthroughput screen to assess conditional lethalithy of SEM cells grown in RPMI1640 with dialyzed fetal bovine serum (RPMI+ds) (AID 1963884).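 For Viability: 100% = DMSO control wells and 0% = empty wells without cells.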 Note: nearly all actives have a fitted effect of over 35% in size. Conditions: SEM B-ALL cells, RPMI+dialyzed FBS, CellTiter-Glo viability, 48 h; series mostly up to 45.8 µM. In short, it runs like this: as §1
Experiment [10] can be described thus: Cellular viability qHTS for adrenocortical cancer (ACC) cell line NCI-H295R (AID 1963990). Note: nearly all actives have a fitted effect of over 60% in size. Conditions: CellTiter-Glo ATP luminescence, 48 h; series mostly up to 46.1 µM. In short, it runs like this: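 Readout: CellTiter-Glo luminescence, 20 min RT. Exposure: 48 h, 37C/5% CO2. Cells: NCI-H295R, ITS-DMEM serum-free. Range: up to 46 uM. Analysis: 4PL fit, IC50 plus efficacy.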

The structures appear in SMILES notation. Where “and” joins values, the source holds several entries; their conditions need not be identical. Equal entries are not always repeated. Inconclusive results are not listed. Values without a mark were called inactive. Calls of active or inactive are those of the source. Calls come from the whole dose curve; as a rule, active = well fitted curve in the direction sought with a large enough effect; inconclusive = small, poorly fitted or top-dose-only effect, or another doubt; inactive = no such curve, though single readings can be large; an effect the other way counts as inactive or inconclusive.
Potency is the fitted concentration of half-maximal effect.

Consider `Nc1nc(NCCNc2ncc(-n3ccnc3)c(-c3ccc(Cl)cc3Cl)n2)ccc1[N+](=O)[O-]`, for which the Potency in experiment [1] is 3.72 µM (active). Further, the Potency entry in [2], in experiment [3], in [4], in experiment [5] and in experiment [6] was “inactive” in each case. Further, the activity (max response) in [7] is -10%.
Turning to `O=C(NCc1ccncc1)C12C[C@H]3C[C@@H](C1)CC(c1ccc(Cl)cc1)(C3)C2`, the Potency in experiment [1] is 11.8 µM (active); in [8], 18700 nM (active); in [2], 11800 nM (active); in [3] it was 20900 nM (active); in experiment [4], 20900 nM (active); in [5], 14800 nM (active). Besides, the Potency in experiment [6] was 7430 nM (active); in experiment [9] it was 13200 nM (active). The Potency result in experiment [10] is “inactive”.
`O=c1cc(-c2ccccc2)oc2cc(O)cc(O)c12`: the Potency in experiment [1] was 16.6 µM (active); in experiment [8] it was 23500 nM (active); in experiment [3], 23500 nM (active); in [5], 16600 nM (active); in experiment [6], 11800 nM (active); in [9], 16600 nM (active).
For the molecule `CO[C@@H]1[C@H](N(C)C(=O)c2ccccc2)C[C@H]2O[C@]1(C)n1c3ccccc3c3c4c(c5c6ccccc6n2c5c31)C(=O)NC4`, the Potency in experiment [1] is 51.7 nM (active) and 59 nM (active); in experiment [2] it was 2640 nM (active); in [5], 662 nM (active); in [6], 743 nM (active); in experiment [9] it was 743 nM (active).
With `CCC[C@H](Nc1nc(-c2ccc(NC(=O)NCC)c(OC)c2)ncc1C)c1cccnc1`, the Potency was 0.118 µM (active) in [1]; 41.8 nM (active) in [2]; 41.8 nM (active) in experiment [3]; 41.8 nM (active) in experiment [4]; 224 nM (active) in [7].
With `CCS(=O)(=O)Nc1ccc2[nH]c(O)c(C(=Nc3ccc(CN4CCCCC4)cc3)c3ccccc3)c2c1`, the Potency in experiment [1] was 0.0332 µM (active); in experiment [8], 4690 nM (active); in [5], 74.3 nM (active); in experiment [6] it was 93.5 nM (active); in experiment [9] it was 93.5 nM (active); in experiment [7], 3550 nM (active).
Consider `CC(C)C(=O)Nc1ccc([N+](=O)[O-])c(C(F)(F)F)c1`, for which the Potency is 10.6 µM (active) and 18.6 µM (active) in [1]; 3320 nM (active) in experiment [3]; 2090 nM (active) in experiment [4]. In addition, the Potency result in experiment [5], in experiment [6] and in [9] was “inactive” throughout. The activity (max response) in [7] is 15.5%.
In the case of `CCc1c2c(nc3ccc(O)cc13)-c1cc3c(c(=O)n1C2)COC(=O)[C@]3(O)CC`, the Potency in [1] was 0.0083 µM (active); in experiment [2] it was 5.3 nM (active); in experiment [4] it was 5.3 nM (active); in [5], 14.8 nM (active); in [6], 8.3 nM (active); in [9], 10.5 nM (active). Also, the Potency in experiment [7] was 224 nM (active); in [10], 1.26 µM (active).
As for `Cc1c(C(=O)NN2CCCCC2)nn(-c2ccc(Cl)cc2Cl)c1-c1ccc(Cl)cc1`, the Potency is 23.7 µM (active) in experiment [1]; 3320 nM (active) in [3]; 20.6 µM (active) and 28.2 µM (active) in [10]. The Potency entry in [5], in [6] and in experiment [9] was “inactive” in each case.
With `Clc1cccc(-c2nnnn2Cc2cccnc2)c1Cl`, in experiment [1], the Potency result is “inactive”. The Potency in experiment [4] is 1320 nM (active).
For `N=C(N)c1ccc(OCCCCCOc2ccc(C(=N)N)cc2)cc1`, the Potency in experiment [1] is 4.22 µM (active) and 1.66 µM (active); in experiment [7], 16.4 µM (active) and 15.8 µM (active). In addition, the Potency result in [2] and in experiment [3] was “inactive” throughout.
For `O=C(Nc1cccc2c(=O)cc(-c3nn[nH]n3)oc12)c1ccc(OCCCCc2ccccc2)cc1`, the Potency entry in experiment [1] was “inactive”. Besides, the Potency in experiment [8] is 23500 nM (active); in experiment [6] it was 9350 nM (active). In addition, in experiment [7], the activity (max response) was 13.6%.
Take `CN1CCN(c2c(F)cc3c(=O)c(C(=O)O)cn4c3c2OCN4C)CC1`: the Potency entry in experiment [1], in experiment [2], in experiment [3], in [4] and in [10] was “inactive” each time. In addition, the activity (max response) in [7] was -1.01%.
As for `CN1CCN(C2=Nc3cc(Cl)ccc3Nc3ccccc32)CC1`, the Potency result in experiment [1], in experiment [2], in [3] and in experiment [4] was “inactive” in each case.
In the case of `CCN(CC)CCCCNc1nc2cc(Cl)c(Cl)cc2nc1-c1ccc(-c2cccs2)s1`, the Potency in experiment [1] is 4.68 µM (active); in experiment [8], 20900 nM (active); in [10], 7.08 µM (active).
`CN(C)CCCN1c2ccccc2CCc2ccc(Cl)cc21`: the Potency in experiment [1] was 10.6 µM (active) and 14.8 µM (active). Also, the Potency result in [2] is “inactive”.
Consider `C[N+](C)([O-])CCNc1ccc(NCC[N+](C)(C)[O-])c2c1C(=O)c1c(O)ccc(O)c1C2=O`, for which the Potency in [1] is 0.934 µM (active); in experiment [2], 1660 nM (active); in experiment [4], 743 nM (active); in experiment [5], 1180 nM (active); in [6], 296 nM (active); in experiment [9], 743 nM (active). In addition, the Potency entry in experiment [10] is “inactive”.
